Compounds without any hit were thinned out: in the full panel of roughly 83,000, 20% have a hit.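 The endpoint reported here, percent growth, reads 100 for growth as untreated, 0 for no net growth and -100 for all cells dead.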 A number with no mark means an inactive call. The source made the active and inactive calls. How the source made its calls: active means growth percent below 10; inactive means the rest.
Columns and labels:
Assay in all cases: NCI-60 one-dose screen, 48 h (100 = growth as untreated, 0 = no growth, -100 = all killed)
Conditions in all cases: 10 µM unless noted
HCT-15 colon = tested on: HCT-15 colon
HT29 colon = tested on: HT29 colon
SNB-75 CNS = tested on: SNB-75 CNS
SNB-19 CNS = tested on: SNB-19 CNS
PC-3 prostate = tested on: PC-3 prostate
SK-MEL-5 melanoma = tested on: SK-MEL-5 melanoma
UACC-62 melanoma = tested on: UACC-62 melanoma
LOX IMVI melanoma = tested on: LOX IMVI melanoma
SK-MEL-28 melanoma = tested on: SK-MEL-28 melanoma
U251 CNS = tested on: U251 CNS

Structure (SMILES) | growth (HCT-15 colon) | growth (HT29 colon) | growth (SNB-75 CNS) | growth (SNB-19 CNS) [%] | growth (PC-3 prostate) | growth (SK-MEL-5 melanoma) | growth (UACC-62 melanoma) | growth (LOX IMVI melanoma) | growth (SK-MEL-28 melanoma) | growth (U251 CNS)
COc1ccc(C(C)=O)cc1S(N)(=O)=O | 107% | 86% | 101% | 99.7 | 85.7% | 104% | 94.7% | 106% | 106% | –
O=C1NC(=Nc2ccc(O)cc2)S/C1=C\c1cccs1 | 20.9% | 89.7% | -12.7% (active) | 32.4 | -1.89% (active) | 47.8% | 46.1% | 32.1% | 75.6% | –
CN1C(=O)N(C)C2C1NC(=S)N2/N=C/C=C/c1ccccc1[N+](=O)[O-] (stereo unspecified) | 29% | 2.85% (active) | -5.19% (active) | 37 | 17.3% | 11.8% | 26.4% | 31.6% | 56.7% | –
Cc1cc(C)c(-c2c(O)c(Br)c(-c3c(C)cc(C)c(Br)c3C)c(O)c2Br)c(C)c1Br | 10.2% | 2.43% (active) | 33.4% | 47.5 | 27.7% | 1.69% (active) | 14.8% | -26% (active) | 49.1% | –
O=C(c1ccc(F)c(Cl)c1)N1c2ccccc2Sc2ccccc21 | 27.2% | 36.2% | 68.6% | 77 | – | 34.4% | 25.7% | 41.2% | 61.7% | 39.4%
CC1(C)OC(=O)C(=Cc2cccc(Br)c2)C(=O)O1 | 108% | 92.9% | 94.4% | 105 | 89.5% | 94.8% | 101% | 101% | – | –
CC(O)c1ncc(/C=C2\SC(=S)N(Cc3ccccc3)C2=O)s1 (stereo unspecified) | 97.4% | 59.4% | 102% | 106 | – | 93.7% | 99.4% | 92.7% | 92.2% | 87.9%
CCCCCCCCCCCCCCCCOC(=O)c1c(C)[nH]c(/C=C2\N=C(c3ccc[nH]3)C=C2OC)c1C | 56.3% | 13.6% | 51.4% | 84.6 | 45.6% | -80.8% (active) | -15.3% (active) | -83.9% (active) | 51.1% | –
CCOc1ccc(/C=N\N=C\c2ccc(OCC)cc2)cc1 | 7.98% (active) | 34.5% | 112% | 98.3 | 67.1% | 88.3% | 79.9% | 70.5% | 105% | –
N=c1c2c(=N)n3c(nc2nc2n1-c1ccccc1Sc1ccccc1-2)sc1cc(Cl)ccc13 | 15.7% | 26.4% | 53.4% | – | – | -12.8% (active) | 13.8% | 13.5% | 25% | 9.17% (active)
C=C1C(=O)O[C@H]2[C@H]1CC/C(Cn1cc(-c3cc(C(F)(F)F)cc(C(F)(F)F)c3)nn1)=C\CC[C@@]1(C)O[C@@H]21 | -90.6% (active) | -86% (active) | -96.6% (active) | – | -81% (active) | -99.5% (active) | -76.6% (active) | -87.1% (active) | -82.7% (active) | -97.6% (active)
CCCCCCNc1nc(NCCCCCC)c2[nH]c(NCCCCCC)nc2n1 | 88.1% | 36.6% | -8.09% (active) | – | 18.7% | 78.1% | 81.2% | 1.23% (active) | 98.2% | -32.8% (active)
O=C1/C(=C/c2ccccc2[N+](=O)[O-])COc2ccc(O)cc21 | -8.7% (active) | -20.8% (active) | 43.2% | – | 4.19% (active) | 59.1% | 2.16% (active) | -66.1% (active) | -5.79% (active) | 7.41% (active)
N#Cc1c(N2CCOCC2)nc(=S)[nH]c1-c1ccccc1 | 86.6% | 86.1% | 15.1% | – | 47% | 63% | 43.6% | 80% | 79.6% | 78.5%
C=C(c1ccc(C(=O)O)cn1)c1cc2c(cc1C)C(C)(C)CCC2(C)C | 85.8% | 93.8% | 94% | – | 71.1% | 70.8% | 94.3% | 87.3% | 96.8% | 75.6%
COc1ccc(C2=Nc3c(N)ncnc3NC(c3cccc(Nc4ccnc5cc(C(F)(F)F)ccc45)c3)C2)cc1 (stereo unspecified) | 32.4% | 42.6% | 56.7% | – | 42.2% | 51.8% | 76.1% | 61.8% | 84% | 54.5%
CCN(CC)S(=O)(=O)c1ccc(S(=O)(=O)N2CCC[C@@H](C(=O)N3CCN(C(=O)OC(C)(C)C)CC3)C2)cc1 | 91.8% | 91.5% | 48.7% | – | 77.5% | 18.2% | 62.4% | 58% | 97.6% | 81.6%
C#CCOc1cccc(-c2ncc3cc(NC(=O)CCl)ccc3n2)c1 | -29.6% (active) | -67.6% (active) | 24.4% | – | 11.7% | -65.2% (active) | -6.06% (active) | -50.4% (active) | 53.9% | -95.7% (active)
COc1cc(OC)cc(C2C(C#N)=C(N)Oc3c2ccc2ccc(O)cc32)c1 (stereo unspecified) | 4.56% (active) | 7.81% (active) | 72% | – | 17.6% | -45.6% (active) | 28.9% | 0.698% (active) | 48.6% | 12.8%
C=C1C(=O)O[C@H]2[C@H]1CC/C(CNC(=O)c1cc3ccccc3[nH]1)=C\CC[C@@]1(C)O[C@@H]21 | -78.9% (active) | -59.7% (active) | 48.4% | – | -48.5% (active) | -87.6% (active) | -74.9% (active) | -78.8% (active) | -57.6% (active) | -16.8% (active)
CCOC(=O)c1c2c(n3ccccc13)C(=O)c1ncccc1C2=O | 22.4% | 47.6% | 34.3% | 16.5 | – | -17.8% (active) | -25.8% (active) | 0.56% (active) | 28.9% | –
COc1cccc(Nc2ccnc3[nH]c4ccc([N+](=O)[O-])cc4c23)c1 | 31.4% | 24.3% | 21% | – | 48.2% | 38.7% | 24.2% | 52.2% | 65.7% | 42%
Cc1nc2sc(C(=O)Nc3cccc(Cl)c3)c(N)c2cc1C(O)c1ccccc1 (stereo unspecified) | 14.2% | 14.9% | 46.9% | – | 28.1% | 11% | 31.5% | 45.3% | 56% | 10.2%
COc1cc(-c2nc(SCCC(C)C)nc(N3CCOCC3)c2C#N)cc(OC)c1OC | 68.3% | 19.2% | 53.4% | – | 62.3% | 102% | 91.4% | 83.2% | 108% | 5.83% (active)
COc1ccc(C(c2cc(OC)c(OC)c(OC)c2)N2CCN(Cc3ccccc3)CC2)cc1 (stereo unspecified) | 47.6% | 28.3% | 92.4% | – | 59.3% | 52.6% | 49.4% | 67% | – | 62.8%
CC(C)=CC(=O)N[C@@H]1CC2CCC3C(CC[C@@]4(C)C3CC[C@@H]4C(C)N(C)C)[C@@]2(C)C[C@@H]1O (stereo partly specified) | 2.93% (active) | -4.96% (active) | 56.1% | – | 44.6% | 10.1% | 44.6% | 1.62% (active) | -28% (active) | 56.7%
COc1ccc2nc(SCC(=O)Nc3ccccc3C)[nH]c2c1 | 99.8% | 109% | 82.5% | – | 84.5% | 95.7% | 84.5% | 95.6% | 95.8% | –
Cc1cccc(-n2c(C)nc3ccc(N4CCCNC4=O)cc3c2=O)c1 | 113% | 106% | 103% | – | 100% | 102% | 97.3% | 97.7% | 112% | 93.4%
C#CC#CC#CC#CC#CC#CC#CC#CCC1OCC(COC(=O)O[C@@H](C(=O)O[C@H]2C[C@@]3(O)[C@@H](OC(=O)c4ccccc4)[C@@H]4[C@]5(OC(C)=O)CO[C@@H]5C[C@H](O)[C@@]4(C)C(=O)[C@H](OC(C)=O)C(=C2C)C3(C)C)[C@@H](NC(=O)c2ccccc2)c2ccccc2)O1 (stereo partly specified) | 66.8% | 5.02% (active) | -25.2% (active) | – | 19.4% | 23.4% | 22.3% | 26.9% | 59.2% | 17.9%

— PubChem BioAssay (NCI)
